Bioassay records from PubChem BioAssay.
This is a sample that favours compounds with a hit; in the whole collection about 2.7% have one here.
gsp antagonist: antagonists of gsp mutant (McCune-Albright syndrome) | actives 0.4% (n = 340,000) | gsp-mutant cells, cAMP HTRF, 30 min | Potency, µM (highest dose often 76.9 µM), without a hit: top-dose activity change, negative = inhibition, hits mostly inhibitors; calls by dose curve; cell line not stated here;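 note: intracellular cAMP measured with PDE inhibitor Ro 20-1724 present during compound exposure; potency is the fitted concentration of half-maximal effect; % is set by controls: 0 for no effect and ±100 for the full control effect; nearly all actives have a fitted effect of over 65% in size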
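G418-selected cells were plated in DMEM/10% FBS for 16-24 h at 37C, then treated with compounds plus the PDE inhibitor […] (300 uM solution added) for 30 min at 37C. Intracellular cAMP was measured by HTRF after 30 min lysis at room temperature.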
gsp ag: gsp mutant agonism. gsp mutant cells, cAMP HTRF, 30 min. Potency, µM (highest dose often 76.9 µM), without a hit: at the top dose activation (cAMP increase), usual class: activators. actives 0.13% (n = 340,000). AID 624287; active = well fitted activation curve with a large enough effect; inconclusive = small, poorly fitted or top-dose-only effect, or another doubt; inactive = no such curve, though single readings can be large or run the other way; cell line not stated here;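 note: phosphodiesterase inhibitor Ro 20-1724 added with compounds to block cAMP breakdown; potency is the fitted concentration of half-maximal effect; nearly all actives have a fitted effect of over 60% in size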
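Cells stably selected in G418 were plated at 2000/well, grown 16-24 hr, then given compounds in DMSO with the PDE inhibitor […] (300 uM solution added) for 30 min at 37C; cAMP was read by HTRF.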
ClpP mod: qHTS Assay for Activators of ClpP. ATP-dependent Clp protease proteolytic subunit (Bacillus subtilis (strain 168)), P80244. purified B. subtilis ClpP, FRET peptide cleavage, 20 min. Potency, µM (doses to about 57.5 µM), without a hit: at the top dose activity change, negative = active. actives 1.9% (n = 340,000). AID 651965, 2013; active = well fitted falling curve with a large enough effect; inconclusive = small, poorly fitted or top-dose-only effect; inactive = no such curve, though single readings can be large or run the other way; note: potency is the fitted concentration of half-maximal effect; the source files actives as falling curves though it sought activators and does not explain the sign; nearly all actives have a fitted effect of over 65% in size
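ClpP 10 microg/mL final, pH 8 Tris/KCl buffer with BSA, glycerol, Tween-20; compound pinned in; FRET-FV substrate; RT 20 min; Ex320/Em430; ΔFRET vs ADEP 5.8 microM, DMSO, no enzyme.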
RXFP1 antag: blocks the human relaxin receptor RXFP1; Q9HBX9; HEK293-RXFP1, relaxin-stimulated cAMP HTRF, 30 min; hits give low values; activity change, negative = inhibition, % at 57.5 µM; actives 0.59% (n = 350,000);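 active = activity change of -60% or lower, but not beyond a set lower limit; inconclusive = change between -60% and -40%, or beyond the set limit; inactive = change above -40%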; note: % is set by controls: 0 for no effect and ±100 for the full control effect
Target sequence (Q9HBX9 whole entry, looked up): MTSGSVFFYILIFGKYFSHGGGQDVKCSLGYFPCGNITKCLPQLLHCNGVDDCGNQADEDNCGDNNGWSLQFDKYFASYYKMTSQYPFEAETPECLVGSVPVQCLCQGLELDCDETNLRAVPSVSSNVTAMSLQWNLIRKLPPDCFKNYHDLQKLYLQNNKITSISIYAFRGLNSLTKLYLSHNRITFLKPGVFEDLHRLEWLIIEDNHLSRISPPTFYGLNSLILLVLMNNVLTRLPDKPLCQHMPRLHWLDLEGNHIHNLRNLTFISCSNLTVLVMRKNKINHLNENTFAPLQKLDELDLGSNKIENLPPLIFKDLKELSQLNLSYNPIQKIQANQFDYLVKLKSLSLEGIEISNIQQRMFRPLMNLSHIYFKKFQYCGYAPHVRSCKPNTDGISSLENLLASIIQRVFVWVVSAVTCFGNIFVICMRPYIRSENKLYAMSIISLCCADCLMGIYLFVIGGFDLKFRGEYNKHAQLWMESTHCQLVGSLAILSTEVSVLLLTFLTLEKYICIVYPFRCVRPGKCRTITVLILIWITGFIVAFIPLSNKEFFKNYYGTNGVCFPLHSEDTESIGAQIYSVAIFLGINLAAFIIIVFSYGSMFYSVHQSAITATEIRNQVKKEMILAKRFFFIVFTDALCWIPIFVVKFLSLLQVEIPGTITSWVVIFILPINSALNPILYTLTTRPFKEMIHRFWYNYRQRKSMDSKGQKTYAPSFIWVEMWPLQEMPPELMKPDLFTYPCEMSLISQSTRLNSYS
RXFP1 agonist: RXFP1 (human) receptor agonism; Potency, µM (doses to about 57.5 µM), without a hit: at the top dose activation, usual class: activators; HEK293T-RXFP1 cAMP TR-FRET, 30 min; response scale: percent of porcine relaxin response, buffer zero; AID 2676; actives 0.3% (n = 370,000); active = well fitted activation curve with a large enough effect; inconclusive = small, poorly fitted or top-dose-only effect; note: potency is the fitted concentration of half-maximal effect; % is set by controls: 0 for no effect and ±100 for the full control effect; nearly all actives have a fitted effect of over 60% in size
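cAMP rise read by TR-FRET after 30 min, 37C compound exposure (up to 58 uM) in RXFP1-transfected HEK293 cells with Ro 20174 present. EC50 from Hill-equation fits, with 29 nM porcine relaxin as 100% and buffer as basal.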
Akt phos inh: inhibitors of Akt phosphorylation; Neuro2A IGF-stimulated pAkt S473 HTRF, 20 min; hits give low values; activity change, % for hits at 50 µM; actives 0.32% (n = 360,000); AID 651550; in the data active = activity change below about -80%; inconclusive = mostly about -51% to -80%; note: % is set by controls: 0 for no effect and ±100 for the full control effect
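Single-point screen (50 µM final compound) in Neuro2A cells stimulated 20 min with 6 nM IGF at 37 deg C. After lysis, Ser473-phosphorylated Akt read by HTRF (ex 330 nm, em 615/665 nm) as the 665/615 ratio.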
Active calls of the source: *; i = inactive; ? = inconclusive; . = no result shown; [ ] = dose if it differs, or a comment.

SMILES	gsp antagonist	gsp ag	ClpP mod	RXFP1 antag	RXFP1 agonist	Akt phos inh
CCOC(=O)c1cc(-c2ccccc2)n(-c2cccc(C(=O)N(C)c3ccc(C)cc3)c2)c1C	.	.	0%	-63*	-1%	.
CC1(C)CC(n2c(NCCO)nc3c(c2=O)C2(CCCC2)Cc2ccccc2-3)CCO1 (configuration not stated)	-8%	-13%	32µM*	-29	1%	i
Cc1nc2c(cnn2-c2ccccc2Cl)c(=O)n1-c1ccc(C(C)C)cc1	35µM*	-35%	1%	7	0%	i
Cc1cc(C)cc(N(CC(=O)Nc2ccccc2-c2ccccc2)S(=O)(=O)c2ccccc2)c1	21%	-7%	-2%	7	0%	i
COc1cc(C(=O)N2CCN(S(=O)(=O)c3ccc(C)cc3C)CC2)ccc1OCC(=O)N1CCOCC1	-5%	-9%	0%	-1	-1%	i
O=C1CC2(CCN(C(=O)C3CC(=O)N(c4ccccc4)C3)CC2)Oc2ccccc21 (configuration not stated)	-3%	?	32µM*	-4	1%	i
O=C1CC2(CCN(C(=O)c3ccccc3Cl)CC2)Oc2ccccc21	-17%	10%[15.4 µM]	.	1	1%	i
Nc1nc(-c2ccccc2)nc2sc3c(c12)CCCC3	-10%	0%	32µM*	-14	-1%	i
CCc1ccc(OCC(=O)NNC(=O)c2cc(S(=O)(=O)N(C)C)ccc2N2CCCC2)cc1	-1%	4%[15.4 µM]	.	-114*	-1%	i
Cc1cccc(Cn2c(C)nc3ccc([N+](=O)[O-])cc3c2=O)c1	-4%	-18%	.	-1	7%	i
Cc1ccc(O)c(-c2cc3ccccc3[nH]2)c1	-13%	9%	14µM*	-6	-1%	i
O=S1(=O)N[C@@H](Cc2ccccc2)COc2cccc(N3CCC[C@H]3CO)c21	.	.	0%	.	.	i
O=C(CCCn1c(=S)[nH]c2ccsc2c1=O)NCCc1ccccc1	-3%	?	-4%	-94*	7%	.
O=C1c2cc3ccccc3c(-c3ccccc3)c2C(=O)N1c1ccccn1	-11%	?	32µM*	-3	-5%	i
CC1=C(C(=O)N2CCOCC2)CC(CC(=O)NCCCN(C)C)C(=O)N1CCCN1CCCC1=O (configuration not stated)	.	.	0%	.	.	i
C[C@H](NC(=O)N1CCn2c1nc1ccccc12)C(=O)NC1CCCCC1	-5%	-3%	0%	19	3%	i
Cc1cccn2c(/C=N/OCc3cccc(F)c3)c(-c3ccc(Cl)cc3)nc12	-5%	5%	22µM*	0	0%	i
Cc1ccc(-c2csc3ncnc(Sc4nnnn4C4CC4)c23)cc1	.	.	-4%	.	.	.
COc1ccc(CN(CCCN)c2ccc(Br)cn2)cc1	.	.	-5%	.	.	.
COc1ccc(-c2nnc(SCC(=O)Nc3ccc(F)cc3)s2)cc1	.	.	14µM*	0	?	.
CCOC(=O)c1sc2nc(CC(=O)OC)nc(NCc3ccc(F)cc3)c2c1C	-9%	-36%	3.5µM*	-1	5%	i
CCN(CC)c1ccc(/C=N/NC(=O)c2cc3ccccc3[nH]2)cc1	-16%	2%	4%	-10	5%	i
COc1ccc(NC(=O)N2CCN(S(=O)(=O)c3ccc4c(ccn4C)c3)CC2)c(OC)c1	.	.	-17%	.	-2%	.
N#Cc1c(N)oc(-c2ccccc2)c1-c1ccccc1	8%	3%	-7%	-4	-1%	i
O=S(=O)(NCc1ccc2c(c1)OCO2)c1cccc(F)c1	-6%	14%[15.4 µM]	28µM*	-14	-1%	i
SMILES	gsp antagonist	gsp ag	ClpP mod	RXFP1 antag	RXFP1 agonist	Akt phos inh
COc1cc(CNCCO)cc(Cl)c1OCc1ccc(Cl)cc1Cl	8%	?	.	-36	2%	i
Cc1ccccc1-c1nc(S(=O)(=O)c2ccc(Br)cc2)c(NCc2cccnc2)o1	-18%	0%	-19%	10	-1%	i
CCc1ccc(CNC(=O)c2ccc(NC(=O)N3CCSc4ncccc43)cc2)cc1	.	.	32µM*	-11	-2%	.
N#CN=c1snc(-c2ccccc2)n1-c1ccc(Br)cc1	.	.	2%	.	.	.
CC(=O)c1cccc(S(=O)(=O)N2CCN(c3nc(-c4cccs4)nc4ccccc34)CC2)c1	.	.	-22%	.	.	.
CN1CCc2c(sc3nc(SCC(=O)N4CCOCC4)n(-c4ccc(Cl)cc4)c(=O)c23)C1	-10%	?	4%	2	6%	i
Cc1ccc(C2=CC(C)(c3ccc(C)cc3)Nc3nc(C(F)(F)F)nn32)cc1 (configuration not stated)	12%	6%[15.4 µM]	.	-67*	0%	i
O=C(N/N=C/c1cc(Cl)c(O)c(Cl)c1)c1cc2c(ccc3ccccc32)o1	32µM*	?	?	-81*	0%	i
COc1ccc(-c2coc3c(CN4CCOCC4)c(O)ccc3c2=O)cc1	-9%	23%	3%	-1	3%	i
COc1ccc(/C=C/C(=O)OCC(=O)Nc2ccc(C)cc2)cc1S(=O)(=O)N1CCOCC1	-5%	7%	7.9µM*	.	1%	i
COc1ccc(O)c(C(=O)c2cnn(C(=O)c3cccc(N(C)C)c3)c2)c1	-4%	-6%	22µM*	-6	.	i
COc1cc(CN2c3ccc(Br)cc3C(=O)CS2(=O)=O)cc(OC)c1	.	.	1%	.	.	.
COC(=O)c1sc(-c2ccccc2)cc1NC(=O)Nc1ccc(Cl)cc1	.	.	18µM*	-17	1%	.
O=C(CSc1nc2c([nH]c3ccccc32)c(=O)n1-c1ccccc1)c1ccccc1	.	.	-11%	-109*	-2%	.
CCc1c(C(=O)Nc2cc(C)cc(C)c2)[nH]c(C)c1C(C)=O	35µM*	-7%	1%	-9	-1%	i
O=C(Nc1ccc(-c2nc3ccccc3o2)c(O)c1)c1cc(Cl)ccc1Cl	.	.	?	-12	11%	.
COc1ccc(OCC(=O)N2CCN(c3nnc(-c4ccc(C)cc4)c4ccccc34)CC2)cc1	28µM*	-3%[15.4 µM]	-2%	-14	2%	i
NCCCCCc1nnc(SCc2ccc(F)cc2)o1	.	.	-3%	.	-2%	.
CCOc1ccc2[nH]c3c(N4CCN(C(=O)c5ccco5)CC4)ncnc3c2c1	?	?	.	-9	21%	i
CC(=O)N(CCP(=O)(c1ccccc1)c1ccccc1)Cc1ccco1	2%	-17%	-2%	-2	4%	i
CCCC(=O)Nc1c(-c2ccccc2OC)c(=O)c2ccccc2n1C	8%	7%[15.4 µM]	1%	4	1%	i
